# Experimental data as given in PubChem BioAssay.
# Calls of active or inactive are those of the source. Unless noted, the rule behind the calls is not given here.
# Key:
# [1] = compound effects on lung adenocarcinoma cell viability – A549, calcein-AM fluorescence, 48 h, basal, profiling panel (AID 1162); conditions: higher = more signal; note: test concentration not given here
# [2] = compound effects on differentiated 3T3-L1 adipocyte viability – cell-based, 3T3-L1 adipocytes, calcein-AM fluorescence, 48 h, basal, profiling panel (AID 1163); conditions: 3T3-L1 adipocytes viability, higher = more signal; note: test concentration not given here
# [3] = compound effects on hepatocellular carcinoma cell viability – HepG2, calcein-AM fluorescence, 48 h, basal, profiling panel (AID 1164); conditions: higher = more signal; note: test concentration not given here
# [4] = compound effects on multiple myeloma cell viability – MM1S, calcein-AM fluorescence, 48 h, basal, profiling panel (AID 1165); conditions: higher = more signal; note: test concentration not given here
# [5] = calcein-AM signal in unstimulated myeloma cells – cell-based, calcein-AM fluorescence, 48 h, PK04 Diversity Set, profiling panel (AID 1166); conditions: RPMI8226 myeloma viability, higher = more signal;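 note: cells grown under basal conditions without added stimulus; test concentration not given here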
# [6] = JC-1 mitochondrial signal, unstimulated HepG2 cells – cell-based, JC-1 fluorescence, 24 h, 100 nL compound, profiling panel (AID 1167); conditions: HepG2 mitochondrial potential, higher = more signal; note: test concentration not given here
# [7] = JC-1 mitochondrial signal, unstimulated adipocytes – cell-based, JC-1 fluorescence, 3T3-L1 adipocytes, 24 h, 100 nL compound, profiling panel (AID 1168); conditions: JC-1 mitochondrial fluorescence, higher = more signal, called active from +8 up or from −8 down; note: test concentration not given here
# [8] = JC-1 mitochondrial signal, unstimulated myeloma cells – cell-based, JC-1 fluorescence, RPMI8226, 24 h, 100 nL compound, profiling panel (AID 1169); conditions: JC-1 mitochondrial potential fluorescence, higher = more signal; note: test concentration not given here
# [9] = JC-1 mitochondrial signal, unstimulated MM1S myeloma – cell-based, JC-1 fluorescence, 24 h, 100 nL compound, profiling panel (AID 1170); conditions: MM1S mitochondrial potential, higher = more signal; note: test concentration not given here
# [10] = resazurin metabolic signal in A549 cells – cell-based, resazurin fluorescence, 24 h, PK04 Diversity Set, profiling panel (AID 1171); conditions: A549 viability, higher = more signal, called active from +8 up or from −8 down; note: test concentration not given here
# [11] = resazurin metabolic signal in HepG2 cells – cell-based, resazurin fluorescence, 24 h, PK04 Diversity Set, profiling panel (AID 1172); conditions: HepG2 viability, higher = more signal; note: test concentration not given here
# [12] = budding yeast growth changes without added modifier – OD600, strain BY4716, 24 h, basal condition, primary screen (AID 1173); conditions: S. cerevisiae BY4716 growth, OD600, 24 h; higher = more signal, called active from +8 up or from −8 down
# [13] = viability profiling in MM1S myeloma cells – cell-based, resazurin fluorescence, basal, 24 h, PK04 Diversity Set, profiling panel (AID 1174); conditions: higher = more signal, called active from +8 up or from −8 down; note: test concentration not given here
# [14] = target: Dihydroorotate dehydrogenase (quinone), mitochondrial (Plasmodium falciparum (isolate 3D7)) (UniProt Q08210); assay: inhibition of P. falciparum DHODH – biochemical, C-terminal His tag, absorbance 600 nm, primary screen (AID 1175); conditions: PfDHODH enzyme, DCIP absorbance 600 nm; higher = more signal, called active from +8 up or from −8 down;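 note: recombinant parasite enzyme with a five histidine tag at its C terminus; test concentration not given here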
# [15] = inhibition of PAO1 biofilm formation – strain PAO1, LB-PBS medium, absorbance 600 nm, primary screen (AID 1176); note: test concentration not given here; conditions: P. aeruginosa PAO1 growth/biofilm, A600, 12 h; higher = more signal
# [16] = growth modulation of vineyard yeast isolate – strain RM11-1a, OD600, basal, 24 h, primary screen (AID 1177);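 note: cultures grown under basal conditions with no added stressor; test concentration not given here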; conditions: S. cerevisiae RM11-1a growth, OD600, 24 h; higher = more signal, called active from +8 up or from −8 down
# [17] = growth of efflux-deficient E. coli DRC39 – strain DRC39, OD650, 24 h, E. coli filamentation inducers, primary screen (AID 1178);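 note: growth measured as culture turbidity by optical density at 650 nm; test concentration not given here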; conditions: E. coli DRC39 acrAB, higher = more signal, called active from +8 up or from −8 down
# [18] = growth of efflux-deficient E. coli DRC39 – strain DRC39, OD650, 48 h, E. coli filamentation inducers, primary screen (AID 1179);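 note: screen aims at cell division blockers that make cells filament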; conditions: E. coli DRC39 delta-acrAB growth, higher = more signal, called active from +8 up or from −8 down
# [19] = viability profiling in RPMI8226 myeloma cells – cell-based, resazurin fluorescence, basal, 24 h, PK04 Diversity Set, profiling panel (AID 1180); conditions: higher = more signal;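 note: RPMI8826 multiple myeloma cell line at 5000 cells per well; test concentration not given here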
# [20] = target: E3 ubiquitin-protein ligase XIAP (Homo sapiens) (UniProt P98170); assay: small molecules binding XIAP protein – biophysical, small-molecule microarray, fluorescence 635 nm, primary screen (AID 1181); conditions: higher = more signal;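 note: score merges 667 nm emission and signal to noise over triplicate slides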
# E3 ubiquitin-protein ligase XIAP (Homo sapiens), sequence (P98170 whole entry, looked up): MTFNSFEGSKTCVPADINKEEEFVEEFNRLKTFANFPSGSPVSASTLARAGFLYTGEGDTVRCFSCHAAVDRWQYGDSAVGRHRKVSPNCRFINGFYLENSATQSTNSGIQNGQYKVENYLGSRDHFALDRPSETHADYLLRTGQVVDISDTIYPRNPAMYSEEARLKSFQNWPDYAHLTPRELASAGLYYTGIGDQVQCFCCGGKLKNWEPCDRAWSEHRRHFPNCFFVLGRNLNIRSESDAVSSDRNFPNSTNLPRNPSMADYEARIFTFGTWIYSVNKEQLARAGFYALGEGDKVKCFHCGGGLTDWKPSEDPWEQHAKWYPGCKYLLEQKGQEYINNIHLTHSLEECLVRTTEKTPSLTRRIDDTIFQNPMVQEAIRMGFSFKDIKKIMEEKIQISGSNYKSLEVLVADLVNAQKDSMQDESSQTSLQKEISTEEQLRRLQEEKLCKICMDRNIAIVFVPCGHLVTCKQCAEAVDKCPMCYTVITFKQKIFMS
# Dihydroorotate dehydrogenase (quinone), mitochondrial (Plasmodium falciparum (isolate 3D7)), sequence (Q08210 whole entry, looked up): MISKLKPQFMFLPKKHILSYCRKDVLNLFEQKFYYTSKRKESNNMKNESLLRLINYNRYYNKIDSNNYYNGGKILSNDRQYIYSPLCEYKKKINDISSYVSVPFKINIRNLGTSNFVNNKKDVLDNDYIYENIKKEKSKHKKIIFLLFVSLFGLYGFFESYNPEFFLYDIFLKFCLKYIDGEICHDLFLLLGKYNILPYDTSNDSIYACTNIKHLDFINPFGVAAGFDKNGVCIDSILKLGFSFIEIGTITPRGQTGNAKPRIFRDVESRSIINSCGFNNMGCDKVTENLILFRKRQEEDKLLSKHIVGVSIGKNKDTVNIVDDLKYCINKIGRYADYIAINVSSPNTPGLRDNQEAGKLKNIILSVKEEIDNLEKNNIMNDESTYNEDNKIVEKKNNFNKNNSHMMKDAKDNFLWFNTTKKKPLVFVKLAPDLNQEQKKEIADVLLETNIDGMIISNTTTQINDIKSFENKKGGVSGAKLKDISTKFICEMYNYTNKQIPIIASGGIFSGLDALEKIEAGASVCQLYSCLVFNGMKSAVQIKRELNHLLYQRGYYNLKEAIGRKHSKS
Compound,z-score [1],z-score [2],z-score [3],z-score [4],z-score [5],z-score [6],z-score [7],z-score [8],z-score [9],z-score [10],z-score [11],z-score [12],z-score [13],composite z-score [14],z-score [15],z-score [16],z-score [17],z-score [18],z-score [19],composite z-score [20]
CC(C)NC(=O)[C@@]1(c2ccc([N+](=O)[O-])cc2)CC(=O)N(C(C)C)[C@@H]1c1ccc(CO)cc1,1.19,0.63,0.959,0.385,1.38,0.763,0.481 (inactive),-1.03,-0.228,-1.1 (inactive),-0.864,0.347 (inactive),-0.972 (inactive),-1.53 (inactive),1.13 (inactive),-1.58 (inactive),0.423 (inactive),1.17 (inactive),-0.792,-0.369
CCCCCCC#C[Si](O[C@H](c1ccccc1)c1cn([C@H](C)c2ccccc2)nn1)(C(C)C)C(C)C,-0.577,-1.2,0.0417,0.227,0.0204,3.36,-0.0744 (inactive),-0.846,-1.19,2.74 (inactive),1.94,0.243 (inactive),2.59 (inactive),-0.204 (inactive),-0.443 (inactive),0.53 (inactive),-0.0375 (inactive),0.622 (inactive),3.6,-0.359
O=c1cccc(-c2cccc3ccccc23)o1,-1.07,-0.893,0.0962,-1.09,-1.84,0.113,1.05 (inactive),0.608,-1.07,0.058 (inactive),-0.0368,-14.1 (active),-0.0171 (inactive),-2.39 (inactive),0.794 (inactive),-1.95 (inactive),-0.0645 (inactive),-0.0042 (inactive),0.024,0.126
CCCC[C@H]1OB(O)C[C@H]2C1=C(COc1ccccc1)C[C@H]1C(=O)N(Cc3ccccc3)C(=O)[C@H]12,0.358,0.488,-0.429,-1.09,-1.08,0.989,0.241 (inactive),-0.163,-0.446,0.574 (inactive),0.552,-1.91 (inactive),0.804 (inactive),-1.25 (inactive),-0.802 (inactive),-0.0955 (inactive),0.875 (inactive),-0.281 (inactive),0.421,0.0617
CCCCCN1CC=CC23O[C@@H]4C=CCCOC(=O)C4[C@H]2C(=O)N(CCCO)[C@@H]3C1=O (stereo not given in full),-0.55,0.133,-0.904,0.0357,-0.0158,-0.639,-0.361 (inactive),-0.606,0.00824,-0.0645 (inactive),0.457,-0.613 (inactive),0.435 (inactive),-1.36 (inactive),-0.289 (inactive),-0.126 (inactive),-0.761 (inactive),-0.251 (inactive),-0.0665,-0.162
CC(C)[Si]1(C(C)C)O[C@@H](c2ccccc2)c2cc(-c3ccc(-c4ccc(Cl)c(Cl)c4)o3)nc(CCc3ccccc3)c21,-0.516,-0.694,0.433,-3.02,-3.72,-1.95,-1.72 (inactive),-0.965,-1.91,-0.748 (inactive),-0.662,-3.29 (inactive),-0.701 (inactive),-0.231 (inactive),0.726 (inactive),0.144 (inactive),0.231 (inactive),-0.0564 (inactive),-0.622,-0.27
NC(=O)[C@@]1(CCS(=O)(=O)c2ccccc2)N=C(c2ccc(OCCCO)cc2)O[C@H]1c1ccccc1,-0.291,0.957,-1.94,0.614,-1.13,-0.209,-0.219 (inactive),0.634,-0.659,0.798 (inactive),-0.0687,-1.38 (inactive),0.837 (inactive),-0.319 (inactive),-0.73 (inactive),-0.832 (inactive),0.818 (inactive),0.565 (inactive),0.429,0.0097
C=CC[C@@]1(C(N)=O)N=C(c2ccc(OCCCO)cc2)O[C@@H]1c1ccccc1N=[N+]=[N-],1.38,1.01,0.314,-0.35,-0.0394,-0.00877,0.875 (inactive),-0.327,0.759,1.02 (inactive),0.895,-1.08 (inactive),0.694 (inactive),0.832 (inactive),0.401 (inactive),0.178 (inactive),0.951 (inactive),-0.0342 (inactive),0.502,0.0896
NC(=O)NCC#Cc1ccc2c(c1)[C@]1(C(=O)N2)[C@H](c2ccccc2OCCO)N2[C@H](c3ccccc3)[C@H](c3ccccc3)OC(=O)[C@H]2[C@@H]1C(=O)N1CCCCCCC1,-0.169,0.73,0.231,-0.0358,0.236,-0.978,0.303 (inactive),-0.498,0.143,0.414 (inactive),-0.0969,-0.0475 (inactive),0.755 (inactive),0.417 (inactive),1.92 (inactive),0.899 (inactive),-0.315 (inactive),-0.127 (inactive),0.966,0.202
